Experimental findings from PubChem BioAssay AID492949 (National Center for Advancing Translational Sciences (NCATS), 2010) are described below.

Results filed as inconclusive are left out. Activity calls are given as the source filed them. Calls follow the shape of the dose curve; as a rule, active = well fitted activation curve with a large enough effect; inconclusive = small, poorly fitted or top-dose-only effect; inactive = no such curve, though single readings can be large or run the other way.
Potency is read from the fitted curve at half-maximal effect.

Chain of Relaxin receptor 1 (Homo sapiens) (Q9HBX9 whole entry, looked up): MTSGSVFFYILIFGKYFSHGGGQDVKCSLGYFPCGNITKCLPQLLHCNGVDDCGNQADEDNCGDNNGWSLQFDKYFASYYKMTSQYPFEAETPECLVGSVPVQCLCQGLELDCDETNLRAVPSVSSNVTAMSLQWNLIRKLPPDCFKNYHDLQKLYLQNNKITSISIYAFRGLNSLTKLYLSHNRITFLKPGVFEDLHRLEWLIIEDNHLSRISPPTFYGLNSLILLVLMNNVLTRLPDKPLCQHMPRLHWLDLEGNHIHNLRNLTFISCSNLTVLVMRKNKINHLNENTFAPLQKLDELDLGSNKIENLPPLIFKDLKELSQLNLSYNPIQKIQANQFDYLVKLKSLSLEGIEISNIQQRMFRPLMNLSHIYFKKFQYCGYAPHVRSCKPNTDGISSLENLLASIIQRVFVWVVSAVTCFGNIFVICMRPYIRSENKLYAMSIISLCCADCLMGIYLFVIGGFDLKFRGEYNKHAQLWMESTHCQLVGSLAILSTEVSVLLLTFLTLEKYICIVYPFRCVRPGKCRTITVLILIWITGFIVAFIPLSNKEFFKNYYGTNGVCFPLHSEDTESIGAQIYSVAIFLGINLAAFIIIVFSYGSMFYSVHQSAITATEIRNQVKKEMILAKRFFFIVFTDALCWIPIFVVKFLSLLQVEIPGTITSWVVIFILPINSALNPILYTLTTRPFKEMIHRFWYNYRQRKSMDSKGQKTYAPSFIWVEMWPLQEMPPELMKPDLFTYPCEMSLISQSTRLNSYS

This assay has as its target Relaxin receptor 1 (Homo sapiens) (UniProt Q9HBX9). Description: qHTS Assay for Agonists of the Relaxin Receptor RXFP1: THP1 Hit Validation. Also: nearly all actives have a fitted effect of over 60% in size. Conditions: THP1-RXFP1 cells, cAMP TR-FRET, 30 min; series mostly up to 115 µM. The text has this: The relaxin hormone is involved in the variety of biological functions in normal tissues and diseases. The role of relaxin is well-established in female reproduction and parturition, mammary gland and endometrial development, maintenance of myometrial quiescence during pregnancy. Relaxin signaling through its G protein-coupled receptor (GPCR) RXFP1 results in ECM remodeling through regulation of collagen deposition, cell invasiveness, proliferation and overall tissue homeostasis. […] Recombinant human relaxin (rhRlx) is currently being tested in clinical trials as a protective agent in congestive heart failure, in treating severe preeclampsia, and as an anti-fibrotic agent in systemic sclerosis.
Upon relaxin binding RXFP1 activation leads to the activation of adenylate cyclase (AC) via Gs. cAMP will activate PKA, which phosphorylates many signaling proteins. Thus, detection of cAMP increase is an easy and reliable indication of relaxin receptor activation. To screen for agonists of the relaxin receptor, a THP1 cell line stably transfected with RXFP1 was used. RXFP1 activation was assayed by changes in cAMP levels as detected with a time-resolved fluorescence energy transfer (TR-FRET) cAMP detection kit.
NIH Chemical Genomics Center [NCGC]
NIH Molecular Libraries Probe Production Centers Network [MLPCN]
Assay Submitter (PI): Alexander Agoulnik
NCGC Assay Protocol Summary:
This is a cell-based assay for cAMP second messenger response to screen for agonists of the RXFP1 receptor. The assay was conducted in the presence of a PDE4 inhibitor (Ro 20174). The cells were lysed and the cAMP levels were measured with a TR-FRET cAMP kit. Presence of cAMP in the cell lysate disrupts binding between the cryptate-labeled anti-cAMP and d2-labeled cAMP pair, leading to a decrease in the TR-FRET signal. Data were normalized to the controls for basal activity (buffer only) and 100% activity (29 nM porcine relaxin). The EC50 values were determined from concentration-response data modeled with the standard Hill equation
1536-well assay protocol for the THP1 RXFP1 cAMP assay:
(1) Add 3 ul THP1 RXFP1 cell culture. 2000 cells/well in DMEM/F12, 10% FBS, 1x Pen/Strep (dispensed offline with MultiDrop Combi).
(3) Add 23 nl compounds in DMSO solution. Final concentration was 0.5 - 58 uM.
(4) Incubate 30 min at 37C, 5% CO2.
(5) Add 1 ul cAMP-d2 in lysis buffer (HTRF cAMP HiRange kit, CisBio).
(6) Add 1 ul anti-cAMP antibody-cryptate in lysis buffer (HTRF cAMP HiRange kit, CisBio).
(7) Incubate 30 min at room temperature.
(6) Detect the assay plate in a ViewLux plate reader (PerkinElmer) with Ex=320 nm, Em1=615 nm and Em2=665 nm.
Keywords: relaxin, RXFP1, RXFP2, G-protein coupled receptor, cAMP, agonist, high throughput screening, MLSMR, MLSCN, NIH Roadmap, qHTS and NCGC
Regarding `Cc1ccccc1OCC(=O)Nc1sc(C(=O)Nc2cccc(C)c2C)c(C)c1C#N`, the Potency is 7.74 µM (active).

For the compound `CC(C)c1ccccc1NC(=O)c1ccccc1NC(=O)C1CCCCC1`, the Potency result is “inactive”.

As to `Cc1cccn2c(=O)c(/C=C3\SC(=S)NC3=O)c(NCCCN3CCOCC3)nc12`, the Potency was 4.88 µM (active).

Regarding `CN(Cc1ccccc1)C(=O)c1ccccc1NC(=O)c1ccco1`, the Potency entry is “inactive”.

On to `Cc1cccc(N2C(=O)C(O)=C(C(=O)c3cccs3)C2c2ccc(C(C)C)cc2)n1` (stereo not given), for which the Potency result was “inactive”.

Regarding `Cc1ccc(CN(C)C(=O)c2ccccc2NC(=O)c2ccccc2)o1`, the Potency result is “inactive”.

As for `C=C(C)C(=O)Nc1cccc(C2=NOC3(C2)C[C@@H](C(N)=O)N(C(=O)c2ccc(Cl)cc2)C3)c1` (stereo not given in full), the Potency result is “inactive”.

With `CN(CC(=O)Nc1ccccc1Cl)C(=O)COC(=O)Cc1c(F)cccc1Cl`, the Potency entry was “inactive”.

Consider `O=C(Nc1ccccc1C(=O)N1CCOCC1)c1ccco1`, for which the Potency entry was “inactive”.

Regarding `COc1ccc(/C=C2/SC(=O)N(CC(=O)Nc3cc(C)on3)C2=O)cc1OC`, the Potency entry is “inactive”.

In the case of `Cc1cc(C)c(NC(=O)CS(=O)CC(=O)Nc2ccc(F)cc2F)c(C)c1` (stereo not given), the Potency entry was “inactive”.

For `O=c1c2ccccc2cnn1Cc1n[nH]c(=S)n1-c1ccc(F)c(Cl)c1`, the Potency was 12.3 µM (active).

As for `CN(C)CCCn1c(SCC(=O)Nc2nc(-c3cccc(Br)c3)cs2)nc2ccccc2c1=O`, the Potency entry was “inactive”.

As to `O=C(COc1ncnc2scc(-c3ccccc3)c12)NCCN1C(=O)CSC1=O`, the Potency was 19.4 µM (active).

As to `CC(NC(=O)c1ccccc1NC(=O)c1ccco1)C(=O)O` (stereo not given), the Potency entry was “inactive”.

Regarding `COc1ccc(CN2C(=O)c3cccnc3C2=O)cc1S(=O)(=O)NC1CCCCC1`, the Potency is 19.5 µM (active).

Consider `CCc1ccc(-c2nc3ccc(Br)cc3c(C(=O)O)c2C)s1`, for which the Potency was 6.15 µM (active).

For `CCC(Sc1ccc2nnc(-c3cccnc3)n2n1)C(=O)OC` (stereo not given), the Potency was 19.4 µM (active).

Consider `Cc1ccc(-n2c(=S)[nH]c3sc4c(c3c2=O)CCC4)cc1`, for which the Potency is 8.68 µM (active).

With `CCN(CC)S(=O)(=O)c1cccc(N=Nc2c(O)c3ccccc3oc2=O)c1`, the Potency is 9.77 µM (active).

Turning to `Cc1ccc2cc(CN(C(=O)c3cccs3)c3ccccc3)c(=O)[nH]c2c1`, the Potency result is “inactive”.

On to `CCCN(CCC)S(=O)(=O)c1cc(CN2C(=O)c3cccnc3C2=O)ccc1OC`, for which the Potency was 24.5 µM (active).

`COc1ccccc1NC(=O)CCCc1nnc2n(C)c(=O)c3sccc3n12`: the Potency was 15.4 µM (active).

As to `Cc1cc(C)c(C(=O)CSc2n[nH]c(=O)n2C2CC2)cc1C`, the Potency entry was “inactive”.

`O=C(Nc1ccccc1C(=O)NCCN1CCOCC1)c1ccco1`: the Potency result was “inactive”.

On to `CCN(CC)c1ccc(S(=O)(=O)N2CCOCC2)cc1NC(=O)CSc1nncn1C`, for which the Potency was 15.4 µM (active).

In the case of `CC(C)(C)C(=O)Nc1ccccc1C(=O)NCc1ccco1`, the Potency entry is “inactive”.

Regarding `Cc1cccc(NC(=O)c2ccccc2NC(=O)C2CCCCC2)c1C`, the Potency result was “inactive”.

With `S=c1nc[nH]c2c1[nH]c1ccccc12`, the Potency was 7.74 µM (active).

As to `C[C@H](Cc1ccccc1)Nc1ncnc2c1ncn2[C@@H]1O[C@H](CO)[C@@H](O)[C@H]1O`, the Potency result is “inactive”.

On to `CC(C(=O)OCC(=O)N(C)C1(C#N)CCCCC1)N1C(=O)c2ccccc2C1=O` (stereo not given), for which the Potency is 15.4 µM (active).

In the case of `CCN(CC)S(=O)(=O)c1ccc(C)c(NC(=O)Cn2cnc3cc([N+](=O)[O-])ccc3c2=O)c1`, the Potency is 12.3 µM (active).

In the case of `COc1ccccc1CNS(=O)(=O)c1cc(CN2C(=O)c3cccnc3C2=O)ccc1OC`, the Potency is 17.4 µM (active).

As for `N#Cc1c(N)nc(SCC(=O)C23CC4CC(CC(C4)C2)C3)c(C#N)c1-c1ccc(Cl)cc1`, the Potency is 12.3 µM (active).

Regarding `CC(=O)c1sc(NC(=O)C(C)C)nc1C`, the Potency is 19.4 µM (active).

With `COC(=O)Cn1cnc2c(C#N)c3n(c2c1=O)CCCCC3`, the Potency is 8.7 µM (active).

For `C=CCNc1ncnc2c1ncn2C1OC(CO)C(O)C1O` (stereo not given), the Potency entry is “inactive”.

For the compound `CCS(=O)(=O)Nc1cccc(-c2ccc3nnc(-c4cccnc4)n3n2)c1`, the Potency was 27.5 µM (active).

In the case of `COC(=O)Cn1cnc2c(C#N)c3n(c2c1=O)CCCC3`, the Potency is 24.5 µM (active).

Take `O=C(Nc1ccccc1C(=O)NCCc1ccc(O)cc1)c1ccco1`: the Potency entry was “inactive”.
